# Source: the supplement of paper PMC10338343
# ± gives the standard deviation.
# Tested on: MILI (PIWIL2) piRISC loaded with piRNA #1 (26 nt);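 further: 1 nM active piRISC with 0.1 nM target library at 33 °C single turnover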
# Experiment: pre-steady-state target cleavage rate (min^-1); guide: piRNA #1 5'p-UGAGGUAGUAGGUUGUAUAGUAUCCA; higher = faster piRNA-guided slicing of the target
# Conditions: auxiliary factor: 500 nM mouse GTSF1
# How it was run: (§1)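 For Cleave-'n-Seq, a transcribed, DNA-blocked target RNA library […] met 1 nM active affinity-purified piRISC with one synthetic guide at 33 °C for 0–8 or 0–960 min in HEPES–potassium acetate buffer, with or without 500 nM GTSF1 partner protein. Uncleaved targets were sequenced and normalised to depth and weakly complementary targets, with three trials pooled and k3 capped at 0.0001 min^-1. A burst-and-steady-state fit supplied the pre-steady-state cleavage rate.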
row,Sequence,pre-steady-state target cleavage rate
1,GGAGACGAUACUCAUACAACCUACUACCUCA,0.198 ± 0.02
2,GGAGUGGAUACUAUACAUCCUACUACGUCA,0.0364 ± 0.0082
3,GGAGACGAUACUAUAGAUCCUACUACCUCA,0.224 ± 0.013
4,GGAGAGGAUACUAUACAACCUAUACCUCA,0.00606 ± 0.0021
5,GGAGAGGAUACUUUACAUCCUACUACCUCA,0.253 ± 0.016
6,GGAGUGGAUACUAUAGAUCCUACUACCUCA,0.251 ± 0.015
7,GGAGACCUAUCUACACAACCUACUACCUCA,0.072 ± 0.0099
8,GGAGACCAUACUAUACAACCUACUUCCUCA,0.114 ± 0.018
9,GGAGACCUUACUAUACAACCUACUGCCUCA,0.0872 ± 0.011
10,GGAGUGGAUACUAGACAACCUACUACCUCA,0.193 ± 0.011
11,GGAGACGAUAUCUAUACAACCUACUACCUCA,0.0966 ± 0.013
12,GGAGACGAUACUAUACAACCUACUACCGCA,0.161 ± 0.021
13,GGAGUGGAUACUAUACAUCCUACAACCUCA,0.165 ± 0.014
14,GGAGACGAUACUAAACAAGCUACUACCUCA,0.268 ± 0.016
15,GGAGACCUUGCUAUACAACCUACUACCUCA,0.114 ± 0.022
16,GGAGAGGAUUCUAUACAACCUACUACCUCA,0.179 ± 0.011
17,GGAGACCAUACUCAUACAACCUACUACCUCA,0.119 ± 0.013
18,GGAGACGAUAGCUAUACAACCUACUACCUCA,0.0779 ± 0.0075
19,GGAGACCUAUCUAUACAACCUACUGCCUCA,0.0855 ± 0.013
20,GGAGUCGAUACUAUACAACGUACUACCUCA,0.0256 ± 0.0024

row,Sequence,pre-steady-state target cleavage rate
1,GGAGUGCAUACUAUACUACCUACUACCUCA,0.161 ± 0.0089
2,GGAGACCUUACUAUACAACAUACUACCUCA,0.0732 ± 0.0077
3,GGAGUCGAUAGUAUACAACCUACUACCUCA,0.154 ± 0.011
4,GGAGACCUUACUAUACAACCUACUACCUGCA,0.167 ± 0.019
5,GGAGACGAUACUAUACAAACCUACUACCUCA,0.00373 ± 0.0026
6,GGAGUGGAUACUAUACAACCUACUACCUCC [g2:g26:cont:t1C],0.188 ± 0.0099
7,GGAGACGAUACUAUACAACCUACUACCUAA,0.153 ± 0.015
8,GGAGUGGAUACUAUACAACCUACUACCUUA,0.112 ± 0.011
9,GGAGACCAUACUAUACCACCUACUACCUCA,0.157 ± 0.013
10,GGAGAGGAUACUAUACAACCUACUAUCUCA,0.131 ± 0.012
11,GGAGUGCAUAGUAUACAACCUACUACCUCA,0.125 ± 0.011
12,GGAGACGAUACUAUACAACCUACUGCCUCA,0.11 ± 0.015
13,GGAGAGGAUACAAUACAACGUACUACCUCA,0.0139 ± 0.003
14,GGAGUGGAUACUAUACAACCUACUACACUCA,0.128 ± 0.018
15,GGAGACCAUACUAUACUACCUACUACGUCA,0.104 ± 0.017
16,GGAGUGGAAUCUAUACAACCUACUACCUCA,0.152 ± 0.0088
17,GGAGUGGAUACAAUACUACCUACUACCUCA,0.16 ± 0.013
18,GGAGACGAUACUAUACAACCAACUACGUCA,0.00504 ± 0.0028
19,GGAGACGAUACAAUACAACCUACAACCUCA,0.152 ± 0.018
20,GGAGACCUAUCUAUACAACGUACUACCACA,0.0153 ± 0.0035

# Tested on: EfPiwi piRISC loaded with piRNA #1 (26 nt)
# Experiment: pre-steady-state target cleavage rate (min^-1); auxiliary factor: 500 nM Ephydatia muelleri Gtsf1; guide: piRNA #1 5'p-UGAGGUAGUAGGUUGUAUAGUAUCCA; MIWI and MILI are mouse PIWI proteins and EfPiwi is from a freshwater sponge; tags in brackets are library labels; higher = faster piRNA-guided slicing of the target
# Conditions: not given
# How it was run: as §1
row,Sequence,pre-steady-state target cleavage rate
1,GGAGACGAUACUCAUACAACCUACUACCUCA,0.0151 ± 0.0063
2,GGAGUGGAUACUAUACAUCCUACUACGUCA,0.0038 ± 0.0013
3,GGAGACGAUACUAUAGAUCCUACUACCUCA,0.00498 ± 0.0016
4,GGAGAGGAUACUAUACAACCUAUACCUCA,0.00469 ± 0.0024
5,GGAGAGGAUACUUUACAUCCUACUACCUCA,0.00455 ± 0.0027
6,GGAGUGGAUACUAUAGAUCCUACUACCUCA,0.0045 ± 0.0029
7,GGAGACCUAUCUACACAACCUACUACCUCA,0.00358 ± 0.0034
8,GGAGACCAUACUAUACAACCUACUUCCUCA,0.00455 ± 0.002
9,GGAGACCUUACUAUACAACCUACUGCCUCA,0.00661 ± 0.0029
10,GGAGUGGAUACUAGACAACCUACUACCUCA,0.226 ± 0.081
11,GGAGACGAUAUCUAUACAACCUACUACCUCA,0.00603 ± 0.0041
12,GGAGACGAUACUAUACAACCUACUACCGCA,0.00926 ± 0.0033
13,GGAGUGGAUACUAUACAUCCUACAACCUCA,0.00378 ± 0.0019
14,GGAGACGAUACUAAACAAGCUACUACCUCA,0.00331 ± 0.0031
15,GGAGACCUUGCUAUACAACCUACUACCUCA,0.00436 ± 0.004
16,GGAGAGGAUUCUAUACAACCUACUACCUCA,0.0066 ± 0.0039
17,GGAGACCAUACUCAUACAACCUACUACCUCA,0.0108 ± 0.0052
18,GGAGACGAUAGCUAUACAACCUACUACCUCA,0.0112 ± 0.0049
19,GGAGACCUAUCUAUACAACCUACUGCCUCA,0.00997 ± 0.0044
20,GGAGUCGAUACUAUACAACGUACUACCUCA,0.00501 ± 0.0019

row,Sequence,pre-steady-state target cleavage rate
1,GGAGUGCAUACUAUACUACCUACUACCUCA,0.00588 ± 0.0029
2,GGAGACCUUACUAUACAACAUACUACCUCA,0.00974 ± 0.0063
3,GGAGUCGAUAGUAUACAACCUACUACCUCA,0.0054 ± 0.0038
4,GGAGACCUUACUAUACAACCUACUACCUGCA,0.00419 ± 0.0031
5,GGAGACGAUACUAUACAAACCUACUACCUCA,0.00846 ± 0.0032
6,GGAGUGGAUACUAUACAACCUACUACCUCC [g2:g26:cont:t1C],0.105 ± 0.037
7,GGAGACGAUACUAUACAACCUACUACCUAA,0.103 ± 0.033
8,GGAGUGGAUACUAUACAACCUACUACCUUA,0.276 ± 0.095
9,GGAGACCAUACUAUACCACCUACUACCUCA,0.00807 ± 0.004
10,GGAGAGGAUACUAUACAACCUACUAUCUCA,0.081 ± 0.036
11,GGAGUGCAUAGUAUACAACCUACUACCUCA,0.0131 ± 0.0064
12,GGAGACGAUACUAUACAACCUACUGCCUCA,0.00691 ± 0.0024
13,GGAGAGGAUACAAUACAACGUACUACCUCA,0.00326 ± 0.002
14,GGAGUGGAUACUAUACAACCUACUACACUCA,0.00464 ± 0.0021
15,GGAGACCAUACUAUACUACCUACUACGUCA,0.0039 ± 0.0028
16,GGAGUGGAAUCUAUACAACCUACUACCUCA,0.00913 ± 0.0055
17,GGAGUGGAUACAAUACUACCUACUACCUCA,0.00316 ± 0.0019
18,GGAGACGAUACUAUACAACCAACUACGUCA,0.00251 ± 0.0018
19,GGAGACGAUACAAUACAACCUACAACCUCA,0.00274 ± 0.0027
20,GGAGACCUAUCUAUACAACGUACUACCACA,0.00343 ± 0.0031
